Here are results for 25 compounds from PubChem BioAssay (NCI).

Compounds without any hit were thinned out: in the full panel of roughly 83,000, 20% have a hit.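 In brief: 96-well plates, 48 h treatment, single concentration, percent growth endpoint.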 A number with no mark means an inactive call. The source made the active and inactive calls. The calls were made as follows: active = growth percent below 10; inactive = the rest.

In the assay the test system is HL-60(TB) leukemia. As to the kind of experiment: NCI-60 one-dose screen, 48 h (100 = growth as untreated, 0 = no growth, -100 = all killed). To be noted: 10 µM unless noted.
In the case of `CC(=O)c1ccc(Nc2nc(NCCO)nc(Nc3ccc(Cl)cc3)n2)cc1`, the growth is 103%.

As for `COc1ccc(-c2nc(SCCC(C)C)nc(N/N=C\c3cccc(Cl)c3)c2C#N)cc1`, the growth was 82%.

For the compound `COc1cc(C(=O)Nc2cc(O)c(CC=C(C)C)c(O)c2)cc2c1O[C@]1(C)CC[C@@H](O)C(C)(C)[C@H]1C2`, the growth is 5.12% (active).

As to `COc1cccc(-c2nn(-c3ccccc3)cc2-c2ccnc(NCCNC(=O)c3ccccc3)c2)c1`, the growth was 25.2%.

Turning to `CC(C)C1=NOC(=O)C1=Cc1cn(-c2cccnc2)nc1-c1ccccc1`, the growth was -0.56% (active).

`c1cncc(-c2csc(-c3c[nH]c4ccccc34)n2)c1`: the growth was 91.9%.

Regarding `Cc1ccccc1-c1cc(Cc2ccccc2O)c(=O)[nH]n1`, the growth was 84.1%.

For the compound `Cn1c(=O)c(F)c(Nc2ccc(I)cc2F)c2c(=O)n(C[C@@H](O)CO)cnc21`, the growth is 15.8%.

On to `Cc1ccc(NC(=O)N/C(N)=N/c2nc(=O)c3ccccc3s2)cc1`, for which the growth was 33.7%.

Regarding `COc1ccc2[nH]c(C(=O)N3CCN(C(=O)OCc4ccc5c(Cl)cc(Cl)c(O)c5n4)CC3)cc2c1`, the growth is -45% (active).

For `CCCCCCCCCCCCCC`, the growth is 87%.

As to `Nc1ncnc2c1N=C(c1ccc3c(c1)OCO3)CC(c1ccc([N+](=O)[O-])cc1)N2` (stereo not given), the growth is 88.7%.

With `C=C1CC[C@@H]2[C@](C)(COC(C)=O)[C@H](OC(C)=O)CC[C@@]2(C)[C@@H]1CC(Nc1ccc(S(=O)(=O)Nc2nc(C)cc(C)n2)cc1)C1=CCOC1=O` (stereo not given in full), the growth was 21.7%.

Consider `Cc1cc(NS(=O)(=O)c2ccc(NC(=O)COc3ccc(-c4cc5ccccc5[nH]4)cc3)cc2)no1`, for which the growth was 7.86% (active).

`CCOCCc1c(O)nc(SC)[nH]c1=O`: the growth is 93.3%.

For the compound `Cc1ccc(-c2nc(C#N)c(S(=O)(=O)NCCO)o2)cc1`, the growth is -20.1% (active).

Turning to `CC(=O)Nc1ccc(-c2ccc3c(c2)NC(=O)/C3=C\c2ccc[nH]2)cc1`, the growth is 95.5%.

Take `CC(=O)c1cc2c(N)c(C(=O)Nc3cccc(F)c3C)sc2nc1C`: the growth was 57.1%.

On to `COc1cccc2cc(N(C)c3ncnc4ccccc34)ccc12`, for which the growth was -29.1% (active).

As to `CCOC(=O)C1=C(C)n2nc(CC#N)c(C#N)c2NC1c1ccc(CC)cc1` (stereo not given), the growth is 115%.

For the compound `C/C=C(/C)C(=O)OC1C=C(CO)C(=O)C(OC(=O)/C(C)=C\C)C1C(C)C` (stereo not given), the growth was -32% (active).

For `C#CCOc1cccc(Nc2ncnc3cc(NC(=O)CCl)ccc23)c1`, the growth is -62.2% (active).

For `CC1=NCC2NC(=O)NC(C)=C12` (stereo not given), the growth is 109%.

Take `COc1ccccc1/C=C1\Oc2cc(OCCN3CCCC3)ccc2C1=O`: the growth is 97.1%.

In the case of `O=C1NC(=S)S/C1=C\N1N=C(c2ccc(Cl)cc2)CC1c1ccc(F)cc1` (stereo not given), the growth is 99.5%.
